Inconclusive results are not listed. The source made the active and inactive calls. Calls follow the shape of the dose curve; as a rule, active = well fitted cell-killing curve with a large enough effect in the repeat runs; inconclusive = weak or mixed curves; inactive = flat fitted curve, though single readings scatter.

Results on 40 compounds are retold here after PubChem BioAssay (Tox21).
% is scaled to controls: 0 for no effect and ±100 for the full control effect.

This experiment in a line: qHTS RealTime-Glo MT Cell Viability Assay in HepG2 cells - 8 hour (AID 1224873). Also: nearly all actives have a fitted effect of over 55% in size. The conditions noted are these: RealTime-Glo luminescence; series mostly up to 76.8 µM; viability change, negative = cytotoxic: at the top concentration. From the text:
National Center for Advancing Translational Sciences [NCATS]
NIH Chemical Genomics Center [NCGC]
U.S. Environmental Protection Agency [EPA]
National Institutes of Environmental Health Sciences [NIEHS]
National Toxicology Program [NTP]
U.S. Food and Drug Administration [FDA]
Measure of cell viability is critical in the cell-base assay. Analysis of cell viability is necessary for the characterization of cell responses to cytotoxic drugs and environmental stress. A RealTime-Glo MT Cell Viability Assay to monitor cell viability in real time of continues cell culture during 40 hours of compound treatment was used to screen Tox21 10K library compounds in HepG2 cells. The RealTime-Glo MT Cell Viability Assay is a nonlytic, homogeneous, bioluminescent method to measure cell viability in real time using a simple, plate-based method. The assay involves adding NanoLuc luciferase and a cell-permeant prosubstrate to cells in culture. Viable cells reduce the proprietary prosubstrate to generate a substrate for NanoLuc luciferase. This substrate diffuses from cells into the surrounding culture medium, where it is rapidly used by the NanoLuc Enzyme to produce a luminescent signal. The signal correlates with the number of viable cells, making the assay well suited for cytotoxicity studies.
Tox21 Assay Protocol Summary:
The mixture of HepG2 cell suspension and reagents were dispensed at 600cells/6 ul/well in 1536-well tissue culture treated black solid bottom plates using a Multidrop dispenser. After the assay plates were incubated at a 37 C/5% CO2 incubator for 5 hours, 23 nL of compounds dissolved in DMSO, positive and negative controls was transferred to the assay plate by a pintool work station. The plates were incubated at 37 C for 40 hours. The luminescence intensity were measured at 0h, 8h, 16h, 24h, 32h and 40h time points using ViewLux plate reader during compound treatment.
In general terms: In qHTS, concentration-response curves come from the screen itself.
As to `CCCCCCCCC(CO)CCCCCC` (stereo not given), the “viability change, negative = cytotoxic” value was 5% (inactive).
Turning to `Cc1ccc2c(ccc3ccccc32)c1`, the “viability change, negative = cytotoxic” value was 1.01% (inactive).
As for `Nc1cnn([C@@H]2O[C@H](CO)[C@@H](O)[C@H]2O)c(=O)n1`, the “viability change, negative = cytotoxic” value was -1.29% (inactive).
On to `OCC1CC2CC1C1CCC(CO)C21` (stereo not given), for which the “viability change, negative = cytotoxic” value is 0.172% (inactive).
Take `O=C(NS(=O)(=O)/C=C/c1cccs1)c1ccc(F)cc1Br`: the “viability change, negative = cytotoxic” value was -4.7% (inactive).
The same measure for `CC(=O)/C(C)=C/C1C(C)=CCCC1(C)C` (stereo not given): 1.7% (inactive); for `ClC(Cl)(Cl)c1ccc(C(Cl)(Cl)Cl)cc1`: 0.777% (inactive).
The same measure for `CC[C@H](C)[C@@H](C(=O)O)n1sc2ccccc2c1=O`: 2.63% (inactive); for `Nc1nc(CC(=O)O)cs1`: -0.935% (inactive).
Then `O=C(/C=C/c1ccc(O)c(O)c1)O[C@@H]1C[C@](O)(C(=O)O)C[C@@H](O)[C@H]1O`, with -14.3% (inactive); and `C#CCOC(=O)[C@@H](C)Oc1ccc(Oc2ncc(Cl)cc2F)cc1`, with -20.3% (inactive).
As for `N#Cc1c(F)cccc1F`, the “viability change, negative = cytotoxic” value is 0.861% (inactive).
The same measure for `CCN1CCC[C@H]1CNC(=O)c1c(OC)ccc(Br)c1OC`: 4.76% [at 35.3 µM] (inactive); for `CCCCCCCCCCCCC(=O)O`: 5.16% (inactive).
`CCCCCCCCCCCCCCC1CO1` (stereo not given): the “viability change, negative = cytotoxic” value is 2.55% (inactive).
Then `CCOc1ccc(NC(=O)CC(C)=O)cc1`, with 1.46% (inactive); and `CC(=O)c1ccc2c(c1)[C@H](NC(=O)c1ccc(F)cc1)[C@@H](O)C(C)(C)O2`, with -4.62% (inactive); and `Cc1ccc(C(=O)C(C)CN2CCCCC2)cc1` (stereo not given), with 6.6% [at 35.3 µM] (inactive).
The same measure for `O=C1CCCCCO1`: -0.587% (inactive).
On to `COc1ccc2[nH]c(S(=O)Cc3ncc(C)c(OC)c3C)nc2n1` (stereo not given), for which the “viability change, negative = cytotoxic” value was -5.37% [at 35.3 µM] (inactive).
Then `O=C(O)[C@@H]1[C@H]2C[C@H]3c4[nH]c5ccccc5c4CCN3C[C@@H]2CC[C@@H]1O`, with 6.12% [at 35.3 µM] (inactive).
As to `CC1=CC(=O)/C(=C(/C)O)C(=O)O1`, the “viability change, negative = cytotoxic” value is 0.822% (inactive).
The same measure for `CCCCCCCCCO`: 3.23% (inactive).
Take `CCCC(C)C`: the “viability change, negative = cytotoxic” value is -0.722% (inactive).
The same measure for `NCc1ccccc1`: 2.72% (inactive).
Consider `N[C@H]1C(O)O[C@H](CO)[C@H](O)[C@@H]1O` (stereo not given in full), for which the “viability change, negative = cytotoxic” value is 0.47% (inactive).
On to `CCCCCCCCCC(=O)OCC`, for which the “viability change, negative = cytotoxic” value was 0.938% (inactive).
Turning to `CCCCOCCOCCOCCOCCO`, the “viability change, negative = cytotoxic” value was 0.0575% (inactive).
Consider `C=C(C)C(=O)OCCOc1ccccc1`, for which the “viability change, negative = cytotoxic” value was -0.2% (inactive).
On to `Cn1c(N)nc2nc[nH]c2c1=O`, for which the “viability change, negative = cytotoxic” value was -1.03% (inactive).
The same measure for `Cn1c(=O)c2c(ncn2CC(O)CO)n(C)c1=O` (stereo not given): 5.09% [at 35.3 µM] (inactive).
Then `CNS(=O)(=O)Cc1ccc2[nH]cc(CCN(C)C)c2c1`, with 0.279% [at 35.3 µM] (inactive); and `CCOC(=S)SSC(=S)OCC`, with 1.1% (inactive); and `C=Cc1c(C)c2cc3[nH]c(cc4nc(cc5nc(cc1[nH]2)C(C)=C5CCC(=O)O)C(CCC(=O)O)=C4C)c(C)c3C=C`, with -7.92% [at 35.3 µM] (inactive).
Then `CC(C)NCC(O)COc1ccc(CC(N)=O)cc1` (stereo not given), with 2.68% (inactive); and `CC1(C)CCC(C)(C)c2cc(NC(=O)c3ccc(C(=O)O)cc3)ccc21`, with 4.67% [at 35.3 µM] (inactive).
For the compound `Cc1ccccc1N=Nc1ccc(N=Nc2c(O)ccc3ccccc23)c(C)c1`, the “viability change, negative = cytotoxic” value was -0.7% [at 35.3 µM] (inactive).
Consider `NC(=S)N/N=C/c1cccnc1`, for which the “viability change, negative = cytotoxic” value was -0.214% [at 35.3 µM] (inactive).
The same measure for `CC1CCc2cc(F)cc3c(=O)c(C(=O)O)cn1c23` (stereo not given): 3.49% [at 35.3 µM] (inactive); for `C=CC(=O)OCCOC(=O)CCC(=O)O`: -11.7% (inactive).
